This is a sample that favours compounds with a hit; in the whole collection about 6% have one here.
D3 antag: qHTS of D3 Dopamine Receptor Antagonist: qHTS. D(3) dopamine receptor (Homo sapiens), P35462. D3R cells, DiscoveRx beta-arrestin luminescence, antagonist mode; stronger effect = lower value. max response, negative = inhibition, %. 360,000 tested, 2.5% active; in the data active means max response below about -50%; further: on the % scale 0 is the no-effect control and ±100 the full control effect
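Cells plated overnight at 1500 cells/well, then exposed to library compounds with dopamine controls for 90 minutes at 37 degrees C. DiscoveRx reagent added for 30–60 minutes at room temperature; luminescence read, quantitative HTS format.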
DRD3 agonist: qHTS of D3 Dopamine Receptor Agonist: qHTS | D3R DiscoveRx beta-arrestin cells, luminescence, 90 min | max activation, % | 410,000 tested, 0.58% active | AID 652048, 2013; in the data active means max activation above about 30%; further: 0% is about no effect
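Agonist mode: compounds and dopamine controls were applied to plated cells for 90 min at 37 degrees C after an overnight attachment at 1500 cells/well. Luminescent read-out followed 30 - 60 minutes at room temperature with DiscoveRx detection reagent.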
D1 antagonist: Antagonist of Human D 1 Dopamine Receptor: qHTS | D(1A) dopamine receptor (Homo sapiens), P21728 | HEK293 TREx D1 cells, calcium flux, dopamine EC80; stronger effect = lower value | activity change, negative = inhibition, % at 10 µM | 360,000 tested, 3.2% active; in the data active means activity change below about -30%; further: on the % scale 0 is the no-effect control and ±100 the full control effect
Target sequence (P21728 whole entry, looked up): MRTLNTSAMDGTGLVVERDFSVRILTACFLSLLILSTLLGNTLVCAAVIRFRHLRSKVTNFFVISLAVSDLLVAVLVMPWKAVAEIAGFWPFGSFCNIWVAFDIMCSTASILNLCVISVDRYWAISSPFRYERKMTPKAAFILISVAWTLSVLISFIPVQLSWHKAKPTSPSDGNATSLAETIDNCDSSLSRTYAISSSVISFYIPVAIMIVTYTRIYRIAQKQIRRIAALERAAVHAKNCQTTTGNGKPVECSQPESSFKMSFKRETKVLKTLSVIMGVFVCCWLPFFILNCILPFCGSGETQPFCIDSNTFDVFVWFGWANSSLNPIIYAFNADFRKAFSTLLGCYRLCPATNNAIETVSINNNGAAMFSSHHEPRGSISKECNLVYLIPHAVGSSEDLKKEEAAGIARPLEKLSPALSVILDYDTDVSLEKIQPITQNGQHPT
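HEK293 T-REx cells expressing inducible, force-coupled D1 receptor; no-wash Ca dye, 30–90 min RT. Cmpd → 180 s read at 1 Hz → EC80 DA → 180 s read.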
D1 potentiator: Potentiators of Human D1 Dopamine Receptor: qHTS | 360,000 tested, 0.036% active | HEK293 TREx D1 cells, calcium flux, dopamine EC20 potentiation | D(1A) dopamine receptor (Homo sapiens), P21728 | AID 504651, 2011 | potentiation, % at 10 µM; in the data active means potentiation above about 30%; further: 0% is about no effect
D1 ag: Allosteric Agonists of the Human D1 Dopamine Receptor: qHTS | D(1A) dopamine receptor (Homo sapiens), P21728 | HEK293 T-REx D1 cells, calcium flux, agonist mode | activation, % at 2 µM | 360,000 tested, 1% active | AID 504660, 2011; in the data active means activation above about 30%; further: 0% is about no effect
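Tetracycline-induced HEK293 TREx D1 cells, force-coupled to calcium signalling, were dye-loaded with a no-wash calcium kit. Compound was pin-added after a 10 s baseline. Fluorescence was read kinetically at 1 cycle/s for 180 s, with calcium rises flagged as agonism.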
An asterisk follows results filed as active; u = inconclusive; x = no result given; ! = not confirmed by another sample.

SMILES	D3 antag	DRD3 agonist	D1 antagonist	D1 potentiator	D1 ag
CCCCN(C)CCNC(=O)C1CCCN(S(=O)(=O)c2ccc3c(c2)oc(=O)n3C)C1 (stereo unspecified)	x	-19	3	-2	-1
COc1ccc(CSc2ccc(S(=O)(=O)N3CCCCC3)cn2)cc1F	-11	-12	-42*	-3	6
CCCc1nnc(SCC(=O)N2CCCCC2C)n1CC1CCCO1 (stereo unspecified)	-65*	2	-7	-4	3
COc1ccc(Cc2nc3c4cnn(-c5cccc(F)c5)c4ncn3n2)cc1	x	3	-2	3	-1
Cc1[nH]c2ccccc2c(=O)c1CN1CCCCC1	-16	-1	-9	-6	2
COC(=O)c1ccc(OCCN2CCCCCC2)cc1	-27	-13	0	0	3
O=C(c1cc2ccccc2o1)N1CCN(S(=O)(=O)c2cccs2)CC1	-56*	10	-9	-5	1
O=C(CNCC1CCCO1)Nc1ccccc1N1CCCCCC1 (stereo unspecified)	-62*	0	9	-5	0
Oc1oc(-c2ccccc2)nc1C=Nc1ccccc1	-16	-8	7	2	1
COc1ccccc1CNC(=O)c1ccc2nc(-c3ccccc3)c(-c3ccccc3)nc2c1	x	6	1	0	-1
CC(C)NCCCOc1ccc(Cl)cc1Br	-73*	3	-25	-10	47*
CC(=O)Oc1ccc2oc(/C=C/N(C)C)c([N+](=O)[O-])c2c1	-80*	-6	0	-2	1
CCN(CC)CCCNC(=O)Cn1cc2c(n1)CCC(C)C2 (stereo unspecified)	15	4	-41*	-4	1
CCOc1ccc(CCNC(=O)c2oc(=O)c3ccccc3c2-c2ccc(C)cc2)cc1OCC	x	13	1	6	0
CCn1c2ccccc2c2n[nH]c(=S)nc21	-3	-4	1	-3	1
O=C(Nc1nccs1)c1cc(-c2ccccc2)nc2ccccc12	16	44*	-10	-3	1
O=C(CN1C(=O)C2(SCC(=O)N2c2ccc(F)cc2)c2ccccc21)NCCc1ccccc1 (stereo unspecified)	x	0	3	-3	2
COc1ccc(S(=O)(=O)c2c(Nc3c(C)cccc3C)sc(C(=O)c3ccc(F)cc3)c2N)cc1	x	-19	9	-2	52*
CCCN(CCC)CCNC(=O)Cn1cnc2sc(C)c(S(=O)(=O)N3CCN(c4ccccc4OC)CC3)c2c1=O	x	7	0	0	0
CCN1CCN(C(=O)C(C)N(c2ccc(C)cc2)S(C)(=O)=O)CC1 (stereo unspecified)	u	-5	-7	2	2
Cc1ccc(C(c2nnnn2CCC(C)C)N2CCN(C)CC2)cc1 (stereo unspecified)	-67*	-1	-17	4	-1
COC(=O)c1ccccc1NC(=O)CCC(=O)N1CCSc2ccccc21	-10	4	-4	-7	1
CCCN(CCC)CC(O)Cn1cc(/C=C/C(=O)c2ccc(C)cc2)c2ccccc21 (stereo unspecified)	x	-10	-42*	3	133*
COc1ccccc1N1CCN(C(=O)C(CCSC)NS(=O)(=O)c2ccc3c(c2)oc(=O)n3C)CC1 (stereo unspecified)	x	-7	-2	-5	-1
CCCCN(C)S(=O)(=O)c1ccc(C(=O)Nc2sc3c(c2C(=O)OCC)CCN(C(C)C)C3)cc1	x	-6	8	-2	28
Nc1cc([N+](=O)[O-])ccc1Nc1ccc(O)cc1	-55*	-6	-19	-10	3
Cc1ccccc1NC1=C/C(=N\S(=O)(=O)c2ccc(C(=O)O)cc2)c2ccccc2C1=O	-97*	-20	16	x	1
Nc1c(C(=O)OCC2CCCO2)c2nc3ccccc3nc2n1C1CCCC1 (stereo unspecified)	-11	3	-1	-4	0
CCCCN1CCc2c([nH]c3ccccc23)C1=O	-24	1	-5	0	1

High-throughput results: PubChem, National Center for Advancing Translational Sciences (NCATS)
